Compound activity deposited in PubChem by National Center for Advancing Translational Sciences (NCATS).
HPGD block – blocks human HPGD enzyme activity | P15428 | purified HPGD, NADH fluorescence kinetic, PGE2 substrate | Potency, µM, usual class: inhibitors | actives 4.3% (n = 150,000) | AID 894
Target sequence (P15428 whole entry, looked up): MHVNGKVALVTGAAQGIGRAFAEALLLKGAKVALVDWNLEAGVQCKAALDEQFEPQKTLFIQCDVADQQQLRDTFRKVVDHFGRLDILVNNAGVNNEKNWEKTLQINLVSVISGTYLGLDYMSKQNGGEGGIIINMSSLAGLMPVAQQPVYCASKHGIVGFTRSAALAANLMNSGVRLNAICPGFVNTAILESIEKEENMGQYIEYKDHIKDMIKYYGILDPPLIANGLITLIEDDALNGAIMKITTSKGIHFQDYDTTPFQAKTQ
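20 nM HPGD preincubated 15 min at room temperature with compound in 50 mM Tris-HCl pH 8, 0.01% Tween 20. Started with 1 mM NAD+ and 30 uM prostaglandin E2; NADH fluorescence (360/450 nm) read 5 times over 30-s intervals, last minus first.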
ALDH1A1 block – ALDH1A1 (human) enzyme inhibition. P00352. Purified ALDH1A1, NADH fluorescence, propionaldehyde substrate. AID 1030. actives 7.3% (n = 220,000). Potency, µM (highest dose often 75.3 µM), most hits filed as inhibitors
JMJD2E inh – inhibitors of human JMJD2E histone demethylase; B2RXH2; JMJD2E catalytic domain, FDH-coupled NADH fluorescence (FDH is formaldehyde dehydrogenase); Potency, µM (top dose mostly 57.1 µM), usual class: inhibitors; actives 1.6% (n = 230,000); also: nearly all actives have a fitted effect of over 50% in size
Target sequence (B2RXH2 1-337 limits assumed): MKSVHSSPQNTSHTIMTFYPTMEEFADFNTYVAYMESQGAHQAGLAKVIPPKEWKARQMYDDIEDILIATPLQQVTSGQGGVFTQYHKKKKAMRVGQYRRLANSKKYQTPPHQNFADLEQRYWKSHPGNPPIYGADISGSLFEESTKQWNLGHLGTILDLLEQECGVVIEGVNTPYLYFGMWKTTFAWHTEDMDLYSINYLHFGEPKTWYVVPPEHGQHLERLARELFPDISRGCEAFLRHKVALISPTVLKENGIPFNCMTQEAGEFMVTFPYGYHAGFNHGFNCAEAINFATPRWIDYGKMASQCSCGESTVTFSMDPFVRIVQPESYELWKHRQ
PNC assembly inh – inhibitors of perinucleolar compartment assembly | PC3M PTB-GFP, PNC prevalence imaging, 16 h; stronger effect = lower value | activity change (PNC), negative = inhibition, % at 10 µM | actives 3.1% (n = 140,000) | AID 2417;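 active = readout at or below -70, meaning at least 70% loss of cells showing the perinucleolar compartment, a nuclear body marking cancer cells; inconclusive = readout between -30 and a set limit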
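Read-out is percentage of cells bearing a perinucleolar compartment, from automated 20x imaging of fixed, Hoechst-stained PC3M PTB-GFP cells. Cells were seeded 4 h, then exposed 16 h to compound (23 nl of library stock) in duplicate plates.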
Hits are given with their value; 0 = inactive; ? = inconclusive; - = no result shown; [ ] = dose if it differs, or a comment. Sampled rows, rich in hits. Any-hit rate of the full collection: about 11%. Unless noted, calls follow the shape of the dose curve; as a rule, active = well fitted inhibition curve with a large enough effect (not every such curve was filed as active); inconclusive = small, poorly fitted or top-dose-only effect, or another doubt; inactive = no such curve, though single readings can be large or run the other way.

SMILES	HPGD block	ALDH1A1 block	JMJD2E inh	PNC assembly inh
c1ccc(-c2cnc(SCCN3CCOCC3)n2CC2CCCO2)cc1 (configuration not stated)	0	10µM	?	0
CCOCCOCC	0	0	-	-
Oc1ccc(Br)cc1/C=N/N1CCCCC1	?	0	0	0
O=C(NNC(=S)NC(=O)c1cccnc1)c1ccc(Cl)cc1	0	?	0	0
Cc1c(C(=O)N2CCOCC2)sc2ncnc(N3CCc4ccccc4C3)c12	0	0	0	0
Cc1ccc(C(=O)NNC(=S)Nc2cccc(Cl)c2Cl)cc1[N+](=O)[O-]	11µM	2.8µM	0	0
Cc1cc2cc(CN(Cc3nnnn3C3CCCCC3)CC3CCCO3)c(=O)[nH]c2cc1C (configuration not stated)	0	?	0	0
Cc1ccc(-n2nc3c(n2)/C(=N/O)CC/C3=N\O)cc1	0	0	?	-100
CCC(Oc1ccccc1)C(=O)Nc1nnc(C)s1 (configuration not stated)	0	0	0	-116.6
CC(C)(C)c1ccc(NC(=O)c2c(F)cccc2Cl)cc1	-	0	0	-
Cc1nc(SCC(=O)c2cc3ccccc3oc2=O)c(C#N)c(-c2ccccc2)c1C(=O)Nc1ccccc1	0	0	?	0
O=C1C2C3C=CC(C3)C2C(=O)N1c1ccc2c(c1)OCO2 (configuration not stated)	0	?	?	0
COc1ccc(NC(=O)/C(=C/c2cccnc2)NC(=O)c2cccs2)cc1	0	0	0	0
O=C(NC1CCCCC1)c1nc2c(nnn2Cc2ccccc2Cl)c(=O)[nH]1	4.5µM	?	0	?
Brc1ccc(N/N=C(/N=Nc2nn[nH]n2)c2ccccc2)cc1	-	14.1µM	25.1µM	-
COc1cc(/C=C/C(=O)O)cc(S(=O)(=O)N(CC(C)C)CC(C)C)c1OC	-	0	?	-
COCCNC(=O)Cn1cnc2sc(C)c(S(=O)(=O)N3CCC(C)CC3)c2c1=O	-	0	0	0
CC1CN(C(=O)c2cc(S(=O)(=O)N3CCCC3)c(Cl)cc2Cl)CC(C)O1 (configuration not stated)	0	0	0	?
COc1ccc(C(=O)CSC#N)cc1OC	-	1.3µM	0	-
CCN(CC)S(=O)(=O)c1ccc(C2=NOC3(C2)N(C)c2ccccc2C3(C)C)cc1 (configuration not stated)	0	?	0	-106
Cn1c(=O)c2c(nc(CN3CCN(c4ccccc4F)CC3)n2CCN2CCOCC2)n(C)c1=O	0	?	0	-100
CC1(C)CC(=O)C2=C(C1)OC1=C(C(=O)CC(C)(C)C1)C2c1ccc(O)cc1O	3.2µM	0.89µM	?	0
COc1cc(CNCc2ccc(SC)cc2)cc(OC)c1	-	0	0	0
CCCCC(=O)Nc1ccc2c3c(cccc13)C(=O)N2CC	0	7.08µM	0	0
O=C(c1csnn1)N1CCC2(CCCN(c3ccncc3)C2)CC1	0	0	-	-
SMILES	HPGD block	ALDH1A1 block	JMJD2E inh	PNC assembly inh
NC(=O)[C@@H]1CCCN1	0	0	-	-
Cc1ccccc1-c1cc(-c2ccccc2O)on1	14µM	0	0	0
O=C(CCCOc1ccccc1)NC(=S)Nc1ccccc1	-	10µM	0	-
C[C@H](NC(N)=O)C(=O)Nc1ccc2c(c1)OCO2	-	-	0	-
CN1CCc2c(sc3ncn4nc(-c5ccccc5O)nc4c23)C1	0	?	22.4µM	?
FC(F)C(F)(F)C(F)(F)C(F)(F)c1cc(-c2ccccc2)n[nH]1	16µM	0	0	0
Cc1ccc(Cn2nnc3c(=O)[nH]c(C4CCCN(C(=O)Nc5ccc(F)cc5)C4)nc32)cc1 (configuration not stated)	-	0	0	0
COc1ccc(CN2CC(=O)N(c3ccc(C)c(C)c3)C2=S)cc1OC	-	0	0	-
COc1ccc(N2CCN(C(=O)c3ccc4nc(N5CCCCC5)sc4c3)CC2)cc1	0	?	0	?
CC(C)c1cc(/C=C(\C#N)C(=O)NCCCc2ccccc2)cc(C(C)C)c1O	-	0	-	-
CCn1c(C)c(C(C)=O)c(N2CCN(c3ccc(OC)cc3)CC2)nc1=S	-	25µM	0	-
COc1cccc(CN(c2ccc3c(c2)CCC3)S(=O)(=O)c2ccc(-n3cnnn3)c(OC)c2)c1	0	2.5µM	0	?
Brc1ccccc1-c1nnc(CSc2nnnn2-c2ccccc2)o1	16µM	10µM	0	0
COCCCNC(=O)c1ccc2c(c1)OCO2	6.3µM	0	0	0
CCCC(=O)Nc1ccc(C(=O)NNC(=O)c2ccccc2Br)cc1	28µM	?	0	0
CC1CCCC(C)N1C(=O)CSc1nnc(-c2cccs2)o1 (configuration not stated)	?	?	0	0
Cc1ccc(-c2ccc(/C=C/C(=O)c3ccccc3)o2)cc1	14.1µM	3.16µM	?	?
CC(C)CCNC(=O)C(c1ccncc1)N(Cc1cccs1)C(=O)Cn1nnc(-c2ccc(F)cc2)n1 (configuration not stated)	0	?	?	-100
CCN(CC)c1ccc(/C=N/n2nnnc2N)c(O)c1	?	?	?	-120
O=C(CSc1nnc(-c2c[nH]c3ccccc23)o1)N(Cc1ccccc1)c1ccc(F)cc1	0	0	0	0
CC(C)c1[nH]nc2c1C(c1cccc(OC(=O)N3CCOCC3)c1)C(C#N)=C(N)O2 (configuration not stated)	0	22.4µM	0	0
COc1ccc(-n2c(C)cc(/C=C3\SC(=S)N(Cc4ccco4)C3=O)c2C)cc1	0	0.63µM	0	0
Cc1cccc(NC(=S)N2CCCCCC2)c1	0	?	0	-106
Cc1[nH][nH]c(=O)c1C(c1c(C)[nH][nH]c1=O)c1cn(Cc2ccc(Cl)c(Cl)c2)c2ccccc12	0	3.55µM	0	0
Cc1cc(C(F)(F)F)nn1CC(=O)NCc1ccccc1	0	0	0	0
SMILES	HPGD block	ALDH1A1 block	JMJD2E inh	PNC assembly inh
O=C1C(Cl)=C(N2CCN(c3ccccc3[N+](=O)[O-])CC2)C(=O)c2ccccc21	0	7.08µM	0	?
COc1cccc(N=C2SC(CC(=O)Nc3ccccc3)C(=O)N2Cc2ccccn2)c1 (configuration not stated)	-	8.9µM	0	-
O=c1[nH]c(C2CCCN(S(=O)(=O)c3ccccc3)C2)nc2c1nnn2Cc1ccccc1F (configuration not stated)	13µM	?	0	0
CCN(CC)C(=O)C1CCCN(c2ccc([N+](=O)[O-])cc2[N+](=O)[O-])C1 (configuration not stated)	-	0	0	-
COc1ccccc1Nc1nc(N)nc(CN2CCC(Cc3ccccc3)CC2)n1	?	13µM	0	?
COC(=O)[C@@H](NC(=O)N1CCc2nc(COc3ccccc3)c3c(c2C1)CO[C@@H](C)C3)C(C)C	0	0[13.5 µM]	0[11.4 µM]	-
Cc1onc(-c2c(F)cccc2Cl)c1C(=O)OCN1C(=O)c2ccccc2C1=O	1.41µM	0	0	0
CC1CC(C)(C)NC(=S)N1CCCC(=O)NCCc1ccc(Cl)cc1 (configuration not stated)	-	0	0	-
CCOC(=O)c1sc(NC(=O)CSc2nncs2)c(C(=O)OCC)c1C	28µM	?	0	0
CCOC(=O)c1cc(-c2ccccc2)nn1CCC#N	-	0	0	-
O=C(NC(=O)c1ccccc1)OCCN1C(=O)c2ccccc2C1=O	-	0	0	-
CCc1ccc(NC(=O)c2cc(C)on2)cc1	0	0	0	0
Cc1ccc(-c2csc(=S)n2CC(=O)OCC(=O)NC(C)C(C)C)cc1 (configuration not stated)	0	1.6µM	0	0
COc1ccc(C(=O)N2CCCC(CCC(=O)NCc3ccc(F)c(F)c3)C2)o1 (configuration not stated)	-	16µM	0	-
CS(=O)(=O)c1ccc(Cl)c(NC(=O)CCl)c1	-	3.2µM	0	-
COc1cccc(-c2nc(CS(=O)(=O)CC(=O)N3CCN(c4ccccn4)CC3)c(C)o2)c1	0	32µM	0	?
